Screens (PubChem)
These entries were drawn from the full list.
DT40 TDP1 no CPT – qHTS for Inhibitors of human tyrosyl-DNA phosphodiesterase 1 (TDP1): qHTS in cells in absence of CPT | DT40 Tdp1-/- hTDP1 cells, no CPT, ATP luminescence, 48 h | Potency, µM (titrated, usually from 46.2 µM), for the others: at the top dose activity change, negative = growth inhibition, usual class: inhibitors | 420,000 compounds, 15% hits | AID 686978, 2013; note: potency is the fitted concentration of half-maximal effect; nearly all actives have a fitted effect of over 55% in size
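Chicken DT40 Tdp1-/- cells stably complemented with human TDP1 were seeded at 400 cells/well with DMSO in place of 20 nM camptothecin. After compound pinning, cells grew at least 48 hr at 37 °C; viability read by CellTiter-Glo luminescence.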
TDP1 cell CPT – DT40-hTDP1 cell growth loss with CPT. chicken DT40 Tdp1-/-;hTDP1 cells + 20 nM CPT, ATP luminescence, 48 h. Potency, µM (series often up to 46.2 µM), without a hit: at the highest dose activity change, negative = growth inhibition, most hits filed as inhibitors. 420,000 compounds, 12% hits; note: potency is the fitted concentration of half-maximal effect; nearly all actives have a fitted effect of over 55% in size
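Cell growth measured by CellTiter-Glo luminescence after a minimum 48 h, 37 C compound exposure with 20 nM CPT in Tdp1-knockout DT40 cells stably expressing hTDP1, seeded 400/well; qHTS titration format.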
IL-1B inflam inh – blocks inflammasome-driven IL-1 beta release; THP-1 LPS/ATP IL-1B secretion, AlphaLISA, 16 h; stronger effect = lower value; 360,000 compounds, 4.7% hits; AID 743279; activity change, % at 57.5 µM; in the data active = activity change below about -50%; inconclusive = mostly about -30% to -49%
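THP-1 cells pretreated 1 hr with compounds (up to 57.5 uM final), then stimulated with LPS (250 ng/mL final) plus ATP (1.25 mM final); secreted IL-1B measured by AlphaLISA after 16 hr, decreased signal indicating inhibition.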
HT1080-NT tox – kills 2HG-producing HT-1080-NT fibrosarcoma cells; HT-1080-NT fibrosarcoma viability, CellTiter-Glo ATP luminescence, 48 h; Potency, µM (highest dose often 46.1 µM), for inactives: top-dose activity, negative = less viability, most hits filed as cytotoxic; 360,000 compounds, 1.6% hits;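 note: NT is the 2HG producing partner of a matched IDH1 knockdown line; potency is the fitted concentration of half-maximal effect; 0% = DMSO-treated cells and -100% = media-only wells without cells; nearly all actives have a fitted effect of over 55% in size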
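HT-1080-NT fibrosarcoma cells (2HG-overproducing), 750 cells/well in RPMI with 5% FBS, dosed after 2 h and incubated 48 h at 37C. CellTiter-Glo luminescence normalized to DMSO and no-cell wells; concentration-response curves fitted and classed.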
HT1080 IDH1KD tx – HT-1080 IDH1 knockdown cell toxicity (counter line). HT-1080 IDH1 knockdown viability, ATP luminescence, 48 h. Potency, µM (top dose mostly 46.1 µM), inactives show top-dose activity, negative = toxicity, usual class: cytotoxic. 360,000 compounds, 2% hits. AID 686971;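 note: potency is the fitted concentration of half-maximal effect; 0% = DMSO wells and -100% = cell-free medium wells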
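Luminescent ATP read-out (CellTiter-Glo, 10 min at room temperature) after 48 h compound exposure at 37 °C gave viability of IDH1-knockdown HT-1080 cells. Activity was normalised to DMSO and cell-free wells, then fitted as concentration-response curves.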
ELG1 repair inh – inhibitors of ELG1-dependent DNA repair in HEK293T cells. AID 504467. HEK293T ELG1-luciferase reporter, luminescence, 16 h; DNA damage induced by 5-fluorouridine. 330,000 compounds, 2.3% hits. Potency, µM (doses to about 46.1 µM), for the others: at the highest dose activity change, negative = inhibition, hits mostly inhibitors; note: potency is the fitted concentration of half-maximal effect; nearly all actives have a fitted effect of over 55% in size
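In this reporter screen, reduction of luminescence relative to DMSO vehicle indicated activity. Compounds and 5-fluorouridine were added together to 2,000 cells per well, incubated for 16 hr at 37 °C, then developed with ONE-Glo.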
ELG1 FLuc counter – luciferase inhibition in cell-free luciferin readout for ELG1 hits | shares compounds with ELG1 repair inh | 350 compounds, 3% hits | cell-free firefly luciferase luminescence counter-screen, ViewLux | Potency, µM (series often up to 46.1 µM), for the others: top-dose activity change, negative = inhibition, usual class: inhibitors; note: potency is the fitted concentration of half-maximal effect
ELG1 Luc conf – confirmation of human ELG1-dependent DNA repair inhibitors; AID 624248; Potency, µM (top dose mostly 46.1 µM), for inactives: top-dose activity change, negative = inhibition, actives largely listed as inhibitors; HEK293T ELG1-luciferase levels, luminescence; cells co-treated with 5-fluorouridine; 670 compounds, 68% hits; shares compounds with ELG1 repair inh; note: potency is the fitted concentration of half-maximal effect; nearly all actives have a fitted effect of over 55% in size
ELG1 MMS Luc – MMS-stimulated human ELG1 repair inhibition, confirmed; 670 compounds, 53% hits; shares compounds with ELG1 repair inh; Potency, µM (titrated, usually from 46.1 µM), inactives show at the top dose activity change, negative = inhibition, hits mostly inhibitors; HEK293T luciferase-tagged ELG1 level, MMS stimulated; note: potency is the fitted concentration of half-maximal effect; nearly all actives have a fitted effect of over 60% in size
ELG1 5-FU – confirmation of ELG1 repair inhibitors: viability with 5FU; shares compounds with ELG1 repair inh; cell viability with 5-FU, ELG1-dependent repair; Potency, µM (titrated, usually from 46.1 µM), inactives show at the highest dose activity change, negative = viability loss, most hits filed as cytotoxic; 670 tested, under 10 active; AID 624250;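 note: ELG1-luc HEK293T cells cotreated with 5-fluorouridine at 10 µM final; potency is the fitted concentration of half-maximal effect; viability measured 16 h after compound addition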
ELG1 MMS viab – confirmation of ELG1 repair inhibitors: viability with MMS | shares compounds with ELG1 repair inh | Cell viability with MMS, ELG1-dependent DNA repair | Potency, µM (series often up to 46.1 µM), for the others: at the top dose activity change, negative = viability loss, usual class: cytotoxic | 670 compounds, 33% hits;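 note: ELG1-luc HEK293T cells co-treated with 10 µM MMS; potency is the fitted concentration of half-maximal effect; viability read 16 h after compound addition; nearly all actives have a fitted effect of over 60% in size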
ELG1 unstim viab – unstimulated viability counter-screen for ELG1 repair hits. shares compounds with ELG1 repair inh. cell viability counter-screen, unstimulated, luminescence. Potency, µM (highest dose often 45.9 µM), without a hit: at the top dose activity change, negative = loss of viability, hits mostly cytotoxic. 900 compounds, 8% hits. AID 624252;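 note: potency is the fitted concentration of half-maximal effect; compound exposure lasted 16 hours before reading; nearly all actives have a fitted effect of over 55% in size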
FLuc enzyme – inhibits purified firefly luciferase, counter-screen for ELG1 hits; shares compounds with ELG1 repair inh; purified firefly luciferase, luminescence counter-screen; Potency, µM (doses to about 57.5 µM), for the others: at the top dose activity, negative = inhibition, usual class: inhibitors; 350 compounds, 10% hits; AID 624253; note: potency is the fitted concentration of half-maximal effect
An asterisk follows results filed as active; ? = inconclusive; / = no result given; [ ] = another dose, or the depositor's remark. Unless noted, calls come from the whole dose curve; as a rule, active = well fitted curve in the direction sought with a large enough effect; inconclusive = small, poorly fitted or top-dose-only effect, or another doubt; inactive = no such curve, though single readings can be large; an effect the other way counts as inactive or inconclusive. Unless noted, % is set by controls: 0 for no effect and ±100 for the full control effect.

SMILES	DT40 TDP1 no CPT	TDP1 cell CPT	IL-1B inflam inh	HT1080-NT tox	HT1080 IDH1KD tx	ELG1 repair inh	ELG1 unstim viab	others
O=[N+]([O-])c1ccc(N2CCCC2)nc1	-10%	0%	/	5%	24%	1%	/
COc1ccc(-c2cnc(-c3cccnc3)o2)cc1	-8%[9.04 µM]	-7%[9.04 µM]	/	/	/	/	3%
C#CCn1cnc2c(cnn2-c2ccc(F)cc2)c1=O	-17%	1%	/	/	/	/	/
CC(C)C(=O)N1CCC2(CC1)Oc1ccc(Cl)cc1C(=O)C21CC(c2ccc(Cl)cc2)=NO1 (stereo not given)	-19%	?	-18	-1%	0%	2.6µM*	?	ELG1 Luc conf=10µM*;ELG1 MMS Luc=-15%;ELG1 5-FU=?;ELG1 MMS viab=-6%
COc1ccccc1/C=C/c1nc2ccccc2o1	-17%	-15%	/	/	/	/	0%
Cc1cccc(-c2cc(NC(=O)c3ccccc3C)n(-c3ccccc3)n2)c1	-26%	?	/	/	/	/	/
CCOC(=O)C1(C)CCCN(C(=O)c2ccc(F)cc2Cl)C1 (stereo not given)	-29%	-30%	63	20%	6%	/	/
COc1ccc(NC(=O)CN2CCC(C(N)=O)(N3CCCCC3)CC2)c(OC)c1	5%	14%	31	-2%	5%	-2%	/
COc1cc(C(=O)Oc2ccccc2/C=N/NC(=O)c2ccc(C)c(Cl)c2)cc(OC)c1OC	0.92µM*	1.2µM*	44	?	?	4.6µM*	-10%	ELG1 Luc conf=2.8µM*;ELG1 MMS Luc=?;ELG1 5-FU=?;ELG1 MMS viab=-11%
CC1(C)Cc2c(C#N)c(SCCO)nc(N3CCOCC3)c2CO1	-15%	-22%	20	1%	-2%	?	/
O=C(CSc1nnc(-c2ccc(O)cc2)o1)Nc1ccccc1	-20%	6%	-3	-11%	-15%	?	?	ELG1 FLuc counter=209%;FLuc enzyme=?
O=C(Nc1ccc(N2CCN(C(=O)c3ccc(Cl)cc3)CC2)cc1)c1cccnc1	?	?	?	3%	5%	?	/
